Compounds with a hit are over-represented: about 8% of the library has one in this group of screens.
Lassa entry inh – qHTS for Inhibitors of binding or entry into cells for Lassa Virus; Lassa virus pseudotype entry inhibition, cell reporter; Potency, µM (series often up to 37.9 µM), inactives show at the top dose activity change, negative = inhibition, hits mostly inhibitors; 300,000 compounds, 1.2% hits; AID 540256, 2011; calls by dose curve; tested in HEK293 cells; also: potency is read from the fitted curve at half-maximal effect; % is scaled to controls: 0 for no effect and ±100 for the full control effect; nearly all actives have a fitted effect of over 50% in size
MARV entry inh – qHTS for inhibitors of binding or entry into cells for Marburg Virus | Marburg virus pseudotyped entry inhibition, cell reporter | Potency, µM (top dose mostly 37.8 µM), without a hit: at the highest dose activity change, negative = inhibition, hits mostly inhibitors | 300,000 compounds, 1.8% hits | AID 540276, 2011; calls by dose curve; tested in HEK293 cells; also: potency is read from the fitted curve at half-maximal effect; % is scaled to controls: 0 for no effect and ±100 for the full control effect
SARS PLP yeast – qHTS of Yeast-based Assay for SARS-CoV PLP; S. cerevisiae expressing SARS-CoV PLpro, growth rescue; Potency, µM (top dose mostly 32.9 µM), for the others: at the top dose activity, positive = growth rescue, actives largely listed as activators; 330,000 compounds, 0.19% hits; calls by dose curve; also: potency is read from the fitted curve at half-maximal effect; 0% is about no effect; nearly all actives have a fitted effect of over 55% in size
HCMV inh – qHTS Assay for inhibitors of the human cytomegalovirus (HCMV); activity change, negative = inhibition, % at 57.5 µM; HFF cells, HCMV-luciferase reporter, 72 h; active compounds read low; 410,000 compounds, 4.5% hits; AID 1259415, 2018; in the data active = activity change below about -60%; inconclusive = no clear call, values can overlap the other calls; inactive = above about -39%; also: % is scaled to controls: 0 for no effect and ±100 for the full control effect
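HFF cells seeded 16 h at 37C, treated with compounds, infected with luciferase-reporter HCMV at MOI 1 PFU/cell; luciferase read at 72 h post infection, normalized to buffer-only and Salinomycin controls.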
HCV inhibitor – qHTS Assay for Inhibitors of Hepatitis C Virus (HCV). 340,000 compounds, 3.4% hits. Huh7.5.1 HCVcc-Cre infection, luciferase reporter, 44 h. Potency, µM (titrated, usually from 41.8 µM), for inactives: top-dose activity change, negative = inhibition, actives largely listed as inhibitors; active = well fitted inhibition curve with a large enough effect; inconclusive = small, poorly fitted or top-dose-only effect, or another doubt; inactive = no such curve, though single readings can be large or run the other way; also: potency is read from the fitted curve at half-maximal effect; % is scaled to controls: 0 for no effect and ±100 for the full control effect
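1,000 cells/well; 4 h culture; + compound; + HCVcc-Cre (~0.5 moi); 44 h; luciferase substrate, RT 15 min; read 15 sec.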
FMDV inh – High Throughput Screening for Foot and Mouth Disease Virus Antivirals. FMDV antiviral cell-based qHTS. Potency, µM (series often up to 57.9 µM), without a hit: at the top dose activity change, negative = inhibition, hits mostly inhibitors. 410,000 compounds, 1.2% hits; calls by dose curve; tested in HEK293T cells; also: read-out not given here; potency is read from the fitted curve at half-maximal effect; % is scaled to controls: 0 for no effect and ±100 for the full control effect; nearly all actives have a fitted effect of over 45% in size
* hit, by the source's call; [ ] = dose if it differs, or a comment.

Results for COc1ccc2sc(C)nc2c1NC(C)=O ?
Lassa entry inh: 2%; MARV entry inh: -2%[46.1 µM]; SARS PLP yeast: 5%; HCMV inh: -17; HCV inhibitor: -4%; FMDV inh: -14%

How did COc1ccc(-c2csc(NC(=O)CSCc3c(C)noc3C)n2)cc1OC do in these assays?
Lassa entry inh: 11µM*; MARV entry inh: inconclusive; SARS PLP yeast: 3%; HCMV inh: -13; HCV inhibitor: inconclusive; FMDV inh: 40µM*

How did CC(=O)c1cccc(Nc2nc(-c3ccccc3)nc3ccccc23)c1 do in these assays?
Lassa entry inh: -25%; MARV entry inh: -28%; SARS PLP yeast: 2%; HCMV inh: -31; HCV inhibitor: 10µM*; FMDV inh: inconclusive

How did CCCCC[C@H](O)/C=C/[C@H]1C=CC(=O)[C@@H]1CCCCCCC(=O)O do in these assays?
FMDV inh: -8%[6.7 µM]

What do the screens show for `CC(C)COc1ccc(C(=O)N[C@@H](CC(C)C)C(=O)O)cc1`?
MARV entry inh: 27%

Results for C#CCN1C(=O)CC[C@@]23C1=NC(C(=O)OC)=C(C(=O)OC)[C@@H]2N(CC=C(C)C)c1ccccc13 ?
Lassa entry inh: inconclusive; MARV entry inh: 15%[14.2 µM]

How did COc1cc([N+](=O)[O-])ccc1NC(=O)Nc1cnccn1 do in these assays?
SARS PLP yeast: inconclusive; HCMV inh: -61*; HCV inhibitor: inconclusive; FMDV inh: 8%

What do the screens show for `Cc1ccc(/C=N/NC(=O)c2cc(-c3ccc(C)o3)[nH]n2)cc1`?
Lassa entry inh: inconclusive; MARV entry inh: inconclusive; SARS PLP yeast: -4%; HCMV inh: 14; HCV inhibitor: inconclusive; FMDV inh: -7%

How did Cc1ccc(/C=C2\C(=O)NC(=S)N(c3ccccc3F)C2=O)s1 do in these assays?
Lassa entry inh: inconclusive; MARV entry inh: inconclusive; SARS PLP yeast: -91%; HCMV inh: -101*; HCV inhibitor: inconclusive; FMDV inh: inconclusive

What do the screens show for `COc1ccc(OC(C)C(=O)N(C)Cc2nc(-c3ccc(C)cc3)no2)cc1` (centres undefined)?
MARV entry inh: -1%[46.1 µM]; SARS PLP yeast: -14%; HCMV inh: -32; HCV inhibitor: 14µM*; FMDV inh: inconclusive

Results for CN(C)CC(O)COC(c1ccc(Cl)cc1)c1ccc(Cl)cc1 (centres undefined) ?
Lassa entry inh: inconclusive; MARV entry inh: inconclusive; SARS PLP yeast: -7%; HCMV inh: inconclusive; HCV inhibitor: 3.2µM*; FMDV inh: -11%

How did COc1ccccc1CNc1ccc(-c2nc(-c3ccccn3)no2)cc1[N+](=O)[O-] do in these assays?
Lassa entry inh: 25%[46.1 µM]; MARV entry inh: -16%[46.1 µM]; HCMV inh: 35; FMDV inh: 44%

What do the screens show for `CC(C)CC(=NNC(=O)c1ccncc1)c1cc(Cl)ccc1O`?
Lassa entry inh: 3.2µM*; MARV entry inh: inconclusive; HCMV inh: -97*; HCV inhibitor: 2.5µM*; FMDV inh: inconclusive

Results for COc1ccc(-c2csc3ncnc(Nc4ccccc4)c23)cc1 ?
Lassa entry inh: 25%[46.1 µM]; HCMV inh: -15; FMDV inh: inconclusive

How did COc1ccc(-c2noc(CCC(=O)NCCCN3CCC(Cc4ccccc4)CC3)n2)cc1 do in these assays?
Lassa entry inh: -28%; MARV entry inh: inconclusive; SARS PLP yeast: -1%; HCMV inh: inconclusive; HCV inhibitor: 2.5µM*; FMDV inh: inconclusive

How did COc1ccccc1N(C)S(=O)(=O)c1ccc(C(=O)Nc2ccc(N3CCOCC3)cc2)cc1 do in these assays?
Lassa entry inh: inconclusive; MARV entry inh: inconclusive; SARS PLP yeast: 0%; HCMV inh: -62*; HCV inhibitor: 10µM*; FMDV inh: 40µM*

How did COCc1cccc(C2=CC(=O)C[C@H](c3ccc(F)cc3)C2)c1 do in these assays?
SARS PLP yeast: -4%; HCMV inh: 10; HCV inhibitor: -19%; FMDV inh: -31%

What do the screens show for `COc1ccc(-c2cc(=O)c3c(O)c(OC)c(O)cc3o2)cc1`?
SARS PLP yeast: -4%; HCMV inh: 33; HCV inhibitor: -25%; FMDV inh: -23%

Results for CCCOc1ccc(C(=O)NNC(=S)NC(=O)c2ccco2)cc1 ?
Lassa entry inh: inconclusive; MARV entry inh: inconclusive; SARS PLP yeast: 0%; HCMV inh: -31; HCV inhibitor: -25%; FMDV inh: inconclusive

What do the screens show for `COc1ccc(CNn2c(-c3cccs3)nc3ccccc3c2=O)cc1OC`?
Lassa entry inh: inconclusive; MARV entry inh: inconclusive; SARS PLP yeast: -12%; HCMV inh: -70*; HCV inhibitor: inconclusive; FMDV inh: inconclusive

Results for CCCN1C(C)C(C(=O)OCC)=CN(Cc2cccc(I)c2)S1(=O)=O (centres undefined) ?
SARS PLP yeast: -7%; HCV inhibitor: inconclusive; FMDV inh: 4µM*

What do the screens show for `Cc1c(NC(=O)Nc2cccs2)cccc1[N+](=O)[O-]`?
SARS PLP yeast: 0%; HCMV inh: -72*; HCV inhibitor: inconclusive; FMDV inh: 15%

How did COC(=O)c1ccc(COc2ccccc2/C=N/NS(=O)(=O)c2ccc(C)cc2)cc1 do in these assays?
Lassa entry inh: -31%[14.3 µM]; MARV entry inh: inconclusive; SARS PLP yeast: -5%; HCMV inh: -94*; FMDV inh: 59%

What do the screens show for `O=c1cc(O)c2sc(Nc3ccc(F)cc3)nc2[nH]1`?
Lassa entry inh: inconclusive; MARV entry inh: -8%; SARS PLP yeast: -4%; HCMV inh: -92*; HCV inhibitor: 34%; FMDV inh: -4%

Results for O=C(COC(=O)c1ccc(S(=O)(=O)NCc2ccco2)cc1)Nc1ccccc1 ?
Lassa entry inh: -1%; MARV entry inh: inconclusive; SARS PLP yeast: 1%; HCMV inh: -2; HCV inhibitor: 11%; FMDV inh: -11%

How did Cc1ccc(C(=O)Nc2cccc(-c3nc(CNC(=O)c4cccc(N(C)C)c4)c(C)o3)c2)s1 do in these assays?
FMDV inh: 3%

What do the screens show for `Cc1ccc(C)c(OCC(=O)NCC2COc3ccccc3O2)c1` (centres undefined)?
SARS PLP yeast: -8%; HCMV inh: -15; HCV inhibitor: 0%; FMDV inh: -17%

Results for CCN1CCN(C(c2cccc(OC)c2OC)c2nnnn2Cc2ccco2)CC1 (centres undefined) ?
Lassa entry inh: 3%; MARV entry inh: 0%[46.1 µM]; SARS PLP yeast: -2%; HCMV inh: -83*; HCV inhibitor: -9%; FMDV inh: -8%

Compound activity (PubChem)
